# Test results as given in PubChem BioAssay (EPA / NIEHS).
# Inconclusive results are not listed. Active and inactive are the calls of the source. Rule for the calls: active = hit-call score of the fitted dose curve at least 0.9, where 1 is the maximum; inconclusive = response in the unintended direction; inactive = score below 0.9.
# Biological target: Thyroid hormone receptor alpha (Rattus norvegicus) + Thyroid hormone receptor beta (Rattus norvegicus) (UniProt P18113+P63059)
# Assay: TOX21_TR_LUC_GH3_Antagonist_Followup: Tox21 GH3 Thyroid Hormone Receptor Antagonism Luciferase Follow-Up Assay (AID 2283942)
# Outline: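 Rat pituitary GH3 cells with a TRα/TRβ-driven luciferase reporter, 5 h attachment, then 15 concentrations (92 uM to 5nM final) plus 1.0 nM T3 agonist, 24 h at 37C/5% CO2. ONE-Glo luminescence; signal change fitted against DMSO baseline.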
SMILES,outcome,AC50
Cc1nc2ccc(CN(C)c3ccc(C(=O)N[C@@H](CCC(=O)O)C(=O)O)s3)cc2c(=O)[nH]1,inactive,
Cc1ccc(Nc2nccc(N(C)c3ccc4c(C)n(C)nc4c3)n2)cc1S(N)(=O)=O,,31.3 µM (active)
COC(=O)Nc1nc2ccc(S(=O)c3ccccc3)cc2[nH]1 (configuration not stated),inactive,
CC(=O)OCC(=O)[C@H]1CC[C@H]2[C@@H]3CCC4=CC(=O)CC[C@]4(C)[C@H]3CC[C@]12C,inactive,
O=c1[nH]c(=O)n([C@H]2C[C@H](O)[C@@H](CO)O2)cc1C(F)(F)F,inactive,
O=C1c2ccccc2-c2n[nH]c3cccc1c23,inactive,
COc1cc(NCc2ccc3nc(N)nc(N)c3c2C)cc(OC)c1OC,inactive,
O=C(O)c1cccnc1Nc1cccc(C(F)(F)F)c1,inactive,
C/C=C1/C(=O)C[C@H]2[C@@H]3CCC4=CC(=O)CC[C@]4(C)[C@H]3CC[C@]12C,inactive,
C#C[C@]1(O)CC[C@H]2[C@@H]3CCC4=C(CCC(=O)C4)[C@H]3CC[C@@]21C,inactive,
CCCCCCC[N+](CC)(CC)CCCCc1ccc(Cl)cc1,inactive,
CC(=O)O[C@@]12CO[C@@H]1C[C@H](O)[C@@]1(C)C(=O)[C@H](O)C3=C(C)[C@@H](OC(=O)[C@H](O)[C@@H](NC(=O)OC(C)(C)C)c4ccccc4)C[C@@](O)([C@@H](OC(=O)c4ccccc4)[C@H]21)C3(C)C,inactive,

# Biological target: THRA (gene 7067) (UniProt P10827)
# Sequence (P10827 whole entry, looked up): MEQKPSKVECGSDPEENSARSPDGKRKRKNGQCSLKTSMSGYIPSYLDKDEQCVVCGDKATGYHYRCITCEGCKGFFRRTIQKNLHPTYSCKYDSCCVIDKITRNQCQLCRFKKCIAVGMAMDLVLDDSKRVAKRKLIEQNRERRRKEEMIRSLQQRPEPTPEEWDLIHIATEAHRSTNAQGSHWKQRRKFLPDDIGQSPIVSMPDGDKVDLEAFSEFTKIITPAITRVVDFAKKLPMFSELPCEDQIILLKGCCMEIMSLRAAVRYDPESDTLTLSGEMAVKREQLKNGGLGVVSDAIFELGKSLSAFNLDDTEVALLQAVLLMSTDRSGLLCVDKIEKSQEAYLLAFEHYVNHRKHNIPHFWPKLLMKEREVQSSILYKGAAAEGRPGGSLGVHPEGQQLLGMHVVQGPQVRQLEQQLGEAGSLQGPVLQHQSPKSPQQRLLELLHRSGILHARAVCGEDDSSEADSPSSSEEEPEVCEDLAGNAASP
# Assay: TOX21_TRA_COA_Antagonist_Followup_ratio: Tox21 Thyroid Hormone Receptor alpha Antagonism through Coactivator Recruitment Follow-Up Assay, Ratio (AID 2283953)
# Outline: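 520:495 nm emission ratio (excitation 340 nm) reports fluorescein-SRC-2 peptide recruitment to GST-TRα LBD by TR-FRET with Tb anti-GST antibody. Values were normalized to DMSO (0%) and T3 control wells (100%); loss of signal indicated antagonism.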
row,SMILES,outcome
1,Cc1ccc(Nc2nccc(N(C)c3ccc4c(C)n(C)nc4c3)n2)cc1S(N)(=O)=O,inactive
2,COC(=O)Nc1nc2ccc(S(=O)c3ccccc3)cc2[nH]1 (configuration not stated),inactive
3,CC(=O)OCC(=O)[C@H]1CC[C@H]2[C@@H]3CCC4=CC(=O)CC[C@]4(C)[C@H]3CC[C@]12C,inactive
4,O=C1c2ccccc2-c2n[nH]c3cccc1c23,inactive
5,COc1cc(NCc2ccc3nc(N)nc(N)c3c2C)cc(OC)c1OC,inactive
6,O=C(O)c1cccnc1Nc1cccc(C(F)(F)F)c1,inactive
7,C/C=C1/C(=O)C[C@H]2[C@@H]3CCC4=CC(=O)CC[C@]4(C)[C@H]3CC[C@]12C,inactive
8,C#C[C@]1(O)CC[C@H]2[C@@H]3CCC4=C(CCC(=O)C4)[C@H]3CC[C@@]21C,inactive
9,CCCCCCC[N+](CC)(CC)CCCCc1ccc(Cl)cc1,inactive
10,CC(=O)O[C@@]12CO[C@@H]1C[C@H](O)[C@@]1(C)C(=O)[C@H](O)C3=C(C)[C@@H](OC(=O)[C@H](O)[C@@H](NC(=O)OC(C)(C)C)c4ccccc4)C[C@@](O)([C@@H](OC(=O)c4ccccc4)[C@H]21)C3(C)C,inactive
